Screening results: PubChem, several laboratories
Rows were chosen to be rich in hits. Some 3.1% of all compounds tested hit in one or more screens of this group.
MBD2 DNA inh = MBD2-methylated oligo binding inhibition; actives 0.31% (n = 370,000); TR-FRET, MBD2 binding to methylated oligonucleotide; inhibition, % at 4.4 µM; in the data active = inhibition above about 13%
Rin1-Abl PPI inh = blocks binding of human Rin1 to Abl; P00519+Q13671; TR-FRET Rin1/Abl binding, biochemical; inhibition, % at 7.35 µM; actives 0.4% (n = 360,000); AID 588664; in the data active = inhibition above about 5%, passing the limit was not always enough
proKLK7 act = activators of human kallikrein-7 zymogen; P49862; purified proKLK7, EDANS-DABCYL substrate fluorescence; 100% is mature enzyme control, 0% vehicle; activation, % at 7 µM; actives 0.9% (n = 370,000); AID 652039;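 active = activation above the mean of all tested compounds plus 3 SD, computed per campaign excluding outliers beyond control limits, cut at about 13% in these data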
UHRF1 MBD2 ctr = human UHRF1 methylated DNA binding inhibitors; Q96T88; UHRF1 binding to methylated oligo, TR-FRET; AID 687016; inhibition, % at 4.4 µM; actives 0.75% (n = 370,000); in the data active = inhibition above about 21%;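 note: UHRF1 SRA domain binding a hemimethylated CpG hairpin DNA probe; 0% = median of test compound wells and 100% = reference inhibitor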
Target sequence (Q96T88 whole entry, looked up, the tested form may be a part): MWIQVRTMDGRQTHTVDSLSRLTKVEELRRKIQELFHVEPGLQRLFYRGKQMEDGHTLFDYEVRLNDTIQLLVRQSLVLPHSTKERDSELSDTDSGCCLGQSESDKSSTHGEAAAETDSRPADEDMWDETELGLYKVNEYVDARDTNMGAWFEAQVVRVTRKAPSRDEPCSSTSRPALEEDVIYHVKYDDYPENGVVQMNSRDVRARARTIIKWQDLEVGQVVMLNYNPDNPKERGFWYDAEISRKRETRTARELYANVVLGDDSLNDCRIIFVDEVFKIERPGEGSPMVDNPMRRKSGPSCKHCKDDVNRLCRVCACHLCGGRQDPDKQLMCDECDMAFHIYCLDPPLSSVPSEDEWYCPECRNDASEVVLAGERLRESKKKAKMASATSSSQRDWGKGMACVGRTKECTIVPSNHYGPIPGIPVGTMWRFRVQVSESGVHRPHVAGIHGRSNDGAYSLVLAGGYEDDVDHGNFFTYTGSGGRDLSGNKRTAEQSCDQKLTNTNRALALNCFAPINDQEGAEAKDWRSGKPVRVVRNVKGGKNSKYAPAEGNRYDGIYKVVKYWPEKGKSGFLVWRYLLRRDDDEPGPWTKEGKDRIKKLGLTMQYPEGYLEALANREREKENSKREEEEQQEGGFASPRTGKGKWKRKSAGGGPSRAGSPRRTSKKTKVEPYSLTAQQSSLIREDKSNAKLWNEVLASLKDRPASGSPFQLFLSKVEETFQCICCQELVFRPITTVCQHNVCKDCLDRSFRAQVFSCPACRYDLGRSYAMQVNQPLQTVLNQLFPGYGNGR
LEDGF integ inh = blocks HIV-1 LEDGF/p75-dependent DNA integration | TR-FRET IN-LEDGF/p75 DNA integration, Eu/Cy5 | AID 743269 | inhibition, % at 3.7 µM | actives 0.64% (n = 370,000);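 active = inhibition above the screen-wide mean plus 3 SD, cut at about 13% in these data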;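 note: signal is the Cy5 over europium emission ratio at 671 and 618 nm; 0% = plate median of compound wells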
Neddyl block = cullin neddylation inhibition; AID 651699; P61081+Q13564; TR-FRET cullin neddylation, biochemical; actives 0.58% (n = 360,000); calls only at 25 µM; in the data active = inhibition above about 36%
proKLK7 act conf = proKLK7 activation, confirmation. shares compounds with proKLK7 act. actives 68% (n = 3,200). purified proKLK7, EDANS-DABCYL substrate fluorescence; scaled: vehicle 0, mature enzyme 100. activation, % at 7 µM. AID 686949;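 active = activation, as change over the incubation, above the mean of all tested compounds plus 3 SD, cut at about 13% in these data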
EDANS-DABCYL int = counter-screen for kallikrein-7 activators: EDANS-DABCYL optical interference; shares compounds with proKLK7 act; EDANS-DABCYL substrate fluorescence interference, no enzyme, 4 h; solvent 0%, active enzyme control 100%; activation, % at 7 µM; actives 80% (n = 3,200); AID 686952;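 active = activation above the all-compound mean plus 3 SD, ignoring values outside control-based bounds, cut at about 4.8% in these data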;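 note: value is the 4 h activation minus the activation read at time zero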
* = called active by the depositor; i = inactive; . = no result given; + = active, no number.

SMILES | MBD2 DNA inh | Rin1-Abl PPI inh | proKLK7 act | UHRF1 MBD2 ctr | LEDGF integ inh | Neddyl block | proKLK7 act conf | EDANS-DABCYL int
COc1ccc(-c2ccnc3nc(-n4cccc4)nn23)cc1 | -3.4 | -0.8 | -1.6 | -1.1 | 2.9 | i | . | .
COc1cc(Cn2c3ccc(NC(=O)CC(C)C(F)(F)F)cc3c(=O)n2C)ccc1F (configuration not stated) | -2.6 | 1.2 | 17.4* | 0.4 | -0.5 | . | -6.8 | -6.7
O=C(NCc1ccccc1)c1cc2ccc(O)cc2oc1=O | -1.1 | -0.1 | 58.0* | -1.1 | -2.7 | . | 68.8* | 71.2*
CCCOc1ccc(-c2nn(-c3ccccc3)cc2/C=C2\SC(N)=NC2=O)cc1 | 2.7 | 0.2 | 0.0 | -0.5 | -0.4 | . | . | .
C[C@H]1CN(C(=O)OC(C)(C)C)CCN1c1ccc(N2CCS(=O)(=O)CC2)c(C#N)c1 | -2.5 | . | 0.9 | -1.6 | -5.9 | . | . | .
CC(=O)Nc1ccc(NC(=O)/C=C/c2ccc3c(c2)OCO3)cc1 | -4.0 | -0.4 | 18.9* | -2.0 | -0.2 | i | 9.9 | 22.1*
CC(=O)CC[C@@H]1CC[C@]2(CCCN(C(=O)c3ccccc3)C2)O1 | 3.3 | . | 0.1 | -1.1 | -0.1 | . | . | .
CCN(CC)Cc1c(O)ccc2c(=O)c(-c3ccccc3)coc12 | -1.8 | -0.9 | 26.1* | 4.2 | -1.3 | . | 23.0* | 30.6*
CC1CCN(C2=NC(=O)N(c3ccc(Br)cc3)C(=O)C2)CC1 | 1.1 | . | -0.4 | -0.5 | -0.2 | . | . | .
O=Cc1c[nH]c2ccc(OCc3ccccc3)cc12 | 1.4 | -3.6 | -0.1 | 2.4 | -3.0 | i | . | .
CC(=O)Oc1ccc2ccccc2c1C(NC(=O)Cc1ccccc1)c1ccc(Cl)cc1 (configuration not stated) | 5.0 | 4.5 | -0.1 | 2.1 | 1.1 | i | . | .
O=C1c2ccccc2NC(c2ccc(O)cc2)N1Cc1ccco1 (configuration not stated) | 1.1 | -2.4 | 24.2* | 4.9 | -1.8 | . | 9.1 | 7.1*
Nc1c(-c2ccc(C(F)(F)F)cc2)nc2ncccn12 | -5.8 | . | 7.1 | -3.7 | 2.5 | i | . | .
CC[C@]12c3[nH]c4cc(-c5ccco5)ccc4c3CCN1C(=O)[C@@H](CC(=O)NCCc1ccccn1)C[C@@H]2C(=O)N1CCN(C(=O)c2ccco2)CC1 | -1.9 | -1.7 | 150.9* | -2.6 | 1.9 | . | 119.4* | 137.9*
COc1cc([N+](=O)[O-])cc2cc(C(=O)N3CCCC3)c(=O)oc12 | -5.8 | -1.1 | -0.4 | -0.3 | -2.4 | i | . | .
CC1CCN(S(=O)(=O)c2ccc3c(c2)N(C)C(=O)CC(=O)N3C)CC1 | -0.9 | -1.6 | 0.9 | -1.5 | -2.6 | i | . | .
Cc1c(CC(=O)NCC(=O)NCC(=O)N[C@@H](Cc2ccccc2)C(=O)O)c(=O)oc2c(C)c(O)ccc12 | 4.6 | -1.3 | 71.9* | 0.6 | -0.6 | . | 61.4* | 73.6*
CCCC(=O)Nc1c(-c2ccccc2OC)c(=O)c2ccccc2n1C | 1.5 | -1.2 | 0.9 | -0.8 | 0.6 | i | . | .
Cn1cc(/C=C2/SC(=O)N(CC(=O)Nc3ccc4c(c3)OCO4)C2=O)c2ccccc21 | -3.1 | 3.1 | 0.1 | -3.2 | 0.5 | i | . | .
C#CCOc1c(Cl)cc(C2C3=C(CCCC3=O)N(CC(=O)O)C3=C2C(=O)CCC3)cc1OC | -1.9 | 3.4 | 16.4* | -3.4 | 6.6 | . | 72.0* | 80.0*
COC(=O)c1cc(=O)c2c(ccc3oc(=O)ccc32)[nH]1 | -5.0 | -1.0 | 171.6* | -7.5 | 2.8 | i | 220.0* | 220.1*
N#C/C(=C\c1ccncc1)c1nc2c(s1)CCCC2 | -0.1 | 2.3 | 38.2* | -1.5 | -2.0 | + | 22.1* | 21.6*
CCOC(=O)c1cc2c(=O)n3ccccc3nc2n(Cc2ccc(Cl)cc2)c1=N | -3.7 | -0.1 | -0.4 | 1.6 | 1.0 | i | . | .
O=C(CC(=O)c1ccccc1)Nc1ccccn1 | 5.0 | -0.9 | 20.6* | 0.3 | 4.3 | i | 1.9 | 2.4
